# Values joined by “and” are separate entries in the source; they are usually repeats but may differ in a detail not shown here. Identical values can stand only once. Records with an inconclusive call do not appear. Where a call stands in place of a potency, no number is given. Active and inactive are the calls of the source. Unless noted, calls follow the shape of the dose curve; as a rule, active = well fitted curve in the direction sought with a large enough effect; inconclusive = small, poorly fitted or top-dose-only effect, or another doubt; inactive = no such curve, though single readings can be large; an effect the other way counts as inactive or inconclusive.
# Legend:
# [1] = qHTS Assay for Identifying Gametocytocidal Compounds (AID 743244); also: potency is read from the fitted curve at half-maximal effect;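 as to max response: actives lower the fluorescent signal which means gametocytes are killed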; settings: P. falciparum 3D7 stage III-V gametocytes, alamarBlue, 72 h; max response: stronger effect = lower value
# Method in brief: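 P. falciparum 3D7 stage III–V gametocytes (20,000 cells/well) were exposed to compounds for 72 h at 37 °C, 5% CO2. AlamarBlue was then added for 24 h; decreased resorufin fluorescence (Ex 525/Em 598 nm) indicated loss of viability.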
# [2] = qHTS profiling of the MIPE4 collection as inhibitors of Plasmodium falciparum (3D7) proliferation (AID 743344; call rule not given here); settings: P. falciparum 3D7 in erythrocytes, SYBR Green DNA fluorescence, 72 h; at 28.5 µM (top of the series)
# Method in brief: (§1)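 Parasite DNA was quantified by SYBR Green I fluorescence (ex 485, em 535 nm) after overnight lysis in saponin/Triton buffer at room temperature. Cultures at 0.3% parasitemia and 2.5% hematocrit were first exposed to compound for 72 h at 37 C; signals were normalised to artemisinin (0.29 uM) and vehicle wells.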
# [3] = qHTS profiling of the MIPE4 collection as inhibitors of Plasmodium falciparum (DD2) proliferation (AID 743345; call rule not given here); settings: P. falciparum Dd2 in erythrocytes, SYBR Green DNA, 72 h; at 28.5 µM (top of the series)
# Method in brief: as §1
# [4] = qHTS profiling of the MIPE4 collection as inhibitors of Plasmodium falciparum (DD2) proliferation (Rep 2) (AID 743346; call rule not given here); settings: P. falciparum Dd2 in erythrocytes, SYBR Green DNA, 72 h; at 28.5 µM (top of the series)
# Method in brief: as §1
# [5] = qHTS profiling of the MIPE4 collection as inhibitors of Plasmodium falciparum (HB3) proliferation (AID 743347; call rule not given here); settings: P. falciparum HB3 in erythrocytes, SYBR Green DNA, 72 h; at 28.5 µM (top of the series)
# Method in brief: as §1
# [6] = qHTS assay for measurement of the activity of small molecule inhibitors on Zika virus induced Caspase-3 activity in human iPSC derived neural progenitor cells (hNPCs) (AID 1224857); also: nearly all actives have a fitted effect of over 65% in size
# Method in brief: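 hNPCs seeded 350 cells/well, cultured 16–20 h; compounds added 1 h before ZIKV (2 FFU/cell), 37 C 6 h. Caspase-Glo 3/7 luminescence after 30 min RT; % inhibition from induction scaled to uninfected (0%) and infected (100%) wells.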
# [7] = qHTS assay for measurement of the activity of small molecule inhibitors on Zika virus induced Caspase-3 activity in human astrocytoma cells (AID 1224859)
# Method in brief: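 Luminescence read-out (Caspase-Glo 3/7, 30 min RT) of caspase activity in SNB-19 cells infected 6 h with ZIKV, 2 FFU/cell, after 1 h compound pretreatment; % inhibition from induction normalised to uninfected (0%) and infected (100%) wells.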
# [8] = qHTS for Activators of Parkin Expression: LOPAC Validation Assay (NLuc Reporter) (AID 720572)
# Method in brief: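 NLuc signal, read 10 min after reagent and following a prior FLuc read, is normalized to DMSO (0) and positive controls (100%). Cells: neuronal Parkin-promoter coincidence reporter line; compounds tested 7-point, 24 h, 37 C, 5% CO2.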
# [9] = qHTS for Activators of Parkin Expression: LOPAC Validation Assay (FLuc Reporter) (AID 720573)
# Method in brief: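 A neuronal cell line harbouring FLuc and NLuc reporters behind the Parkin promoter was exposed to compounds for 24 h. Firefly luciferase signal, measured after 10 min with detection reagent, was scaled to DMSO and positive-control wells.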
# [10] = target: T1, Hexokinase-4 (Homo sapiens) + Glucokinase regulatory protein (Homo sapiens) (UniProt P35557+Q14397); assay: qHTS assay for inhibitors of recombinant human GCK-GKRP interaction: Diaphorase-coupled assay (AID 743205)
# Method in brief: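 Inhibitors of the GCK–GKRP complex relieve GKRP suppression of GCK, detected through a G6PDH–diaphorase cascade reducing resazurin. Human GST-GCK and FLAG-GKRP are used at 10 nM with 5 mM glucose and 0.4 mM ATP.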
# [11] = target: T1, Hexokinase-4 (Homo sapiens) + Glucokinase regulatory protein (Homo sapiens); assay: qHTS assay for inhibitors of recombinant human GCK-GKRP interaction: ADP-Glo assay (AID 743206)
# Method in brief: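 Pin-transferred compounds meet a 15 nM GST-GCK/15 nM FLAG-GKRP/2 uM S6P mix (dispense concentrations). ATP is then added to 0.4 mM final with 5 mM glucose, and the reaction runs 60 min at room temperature. ADP is quantified luminescently.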
# [12] = target: T1, Hexokinase-4 (Homo sapiens) + Glucokinase regulatory protein (Homo sapiens); assay: qHTS assay for inhibitors of recombinant human GCK-GKRP interaction: HTRF assay (AID 743207)
# Method in brief: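 Steps: dispense GCK–GKRP complex (5 nM each, GST- and FLAG-tagged) with 2 uM S6P; pin in compounds; add XL665/Eu-cryptate-labelled antibodies; incubate 60 min at room temperature; read time-resolved FRET at 665 and 615 nm.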
# [13] = qHTS assay for small molecule agonists of the antioxidant response element (ARE) signaling pathway measured by Nrf2-dependant transcriptional activity (AID 720636; active = well fitted curve in the direction sought with a large enough effect in the repeat runs; an effect the other way counts as inactive or inconclusive;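 also: HepG2 cells with an ARE-driven luciferase reporter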)
# Method in brief: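 HepG2 ARE-luc reporter line, 1% dialyzed FBS; 6 hr attachment at 37 C, compound pinned in, 16 hr at 37 C/5% CO2; ONE-Glo, 30 min RT, luminescence read.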
# [14] = qHTS assay for small molecule agonists of the antioxidant response element (ARE) signaling pathway measured by Nrf2-dependant transcriptional activity - cell viability counter screen (AID 720653; active = well fitted curve in the direction sought with a large enough effect in the repeat runs; an effect the other way counts as inactive or inconclusive); settings: ARE-bla HepG2 viability, CellTiter-Glo ATP luminescence, 16 h; stronger effect = lower value
# Method in brief: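 ARE-bla HepG2 cells treated with compounds for 16 h at 37C; this counter screen measures viability as intracellular ATP by CellTiter-Glo luminescence after 30 min at room temperature.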
# [15] = qHTS assay for cell viability of HEK293 cells (AID 743288); settings: ATP luminescence (CellTiter-Glo), 18 h, stronger effect = lower value; also: nearly all actives have a fitted effect of over 50% in size
# Method in brief: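 Quantitative high-throughput screen: compounds were pinned onto parental HEK293 cells (2,000 per well) after a minimum 5 h settling at 37 C, incubated 18 h at 37 C, and intracellular ATP measured by luciferase luminescence.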
# [16] = qHTS assay for cell viability of the p53RE-bla HCT-116 cell line (AID 743292); also: nearly all actives have a fitted effect of over 55% in size
# Method in brief: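 Luminescent ATP quantitation (CellTiter-Glo) served as the viability read-out; reagent was added after 16 h compound exposure at 37 C and read after 30 min at room temperature. Cells: p53RE-bla HCT-116, 4,000 per well.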
# [17] = qHTS assay for small molecule antagonists of the retinoid-related orphan receptor gamma (ROR-gamma) signaling pathway - cell viability counter screen (AID 720652; active = well fitted curve in the direction sought with a large enough effect in the repeat runs; an effect the other way counts as inactive or inconclusive;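 also: CHO reporter cells with doxycycline-induced ROR-gamma expression; compound exposure lasted 16 hr before ATP read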)
# Method in brief: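 Steps: seed CHO cells bearing TET-inducible ROR and ROR response element-luciferase; rest 5 hr at 37 C; add compound, then doxycycline; incubate 16 hr; add CellTiter-Glo and read luminescence as ATP-based viability.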
# T1 sequence (P35557 whole entry, looked up): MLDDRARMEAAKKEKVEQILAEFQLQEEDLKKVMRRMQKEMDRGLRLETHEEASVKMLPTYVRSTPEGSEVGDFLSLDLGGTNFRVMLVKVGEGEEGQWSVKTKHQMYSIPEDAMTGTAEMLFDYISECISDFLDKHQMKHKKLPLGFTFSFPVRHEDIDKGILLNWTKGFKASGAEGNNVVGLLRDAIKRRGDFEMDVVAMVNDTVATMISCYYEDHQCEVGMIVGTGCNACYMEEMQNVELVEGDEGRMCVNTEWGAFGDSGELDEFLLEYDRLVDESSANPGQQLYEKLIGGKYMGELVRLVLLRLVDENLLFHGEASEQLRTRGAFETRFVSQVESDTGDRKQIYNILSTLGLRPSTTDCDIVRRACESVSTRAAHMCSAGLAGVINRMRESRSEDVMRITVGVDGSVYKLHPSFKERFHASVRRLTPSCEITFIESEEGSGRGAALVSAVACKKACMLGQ
# T1 sequence (Q14397 whole entry, looked up): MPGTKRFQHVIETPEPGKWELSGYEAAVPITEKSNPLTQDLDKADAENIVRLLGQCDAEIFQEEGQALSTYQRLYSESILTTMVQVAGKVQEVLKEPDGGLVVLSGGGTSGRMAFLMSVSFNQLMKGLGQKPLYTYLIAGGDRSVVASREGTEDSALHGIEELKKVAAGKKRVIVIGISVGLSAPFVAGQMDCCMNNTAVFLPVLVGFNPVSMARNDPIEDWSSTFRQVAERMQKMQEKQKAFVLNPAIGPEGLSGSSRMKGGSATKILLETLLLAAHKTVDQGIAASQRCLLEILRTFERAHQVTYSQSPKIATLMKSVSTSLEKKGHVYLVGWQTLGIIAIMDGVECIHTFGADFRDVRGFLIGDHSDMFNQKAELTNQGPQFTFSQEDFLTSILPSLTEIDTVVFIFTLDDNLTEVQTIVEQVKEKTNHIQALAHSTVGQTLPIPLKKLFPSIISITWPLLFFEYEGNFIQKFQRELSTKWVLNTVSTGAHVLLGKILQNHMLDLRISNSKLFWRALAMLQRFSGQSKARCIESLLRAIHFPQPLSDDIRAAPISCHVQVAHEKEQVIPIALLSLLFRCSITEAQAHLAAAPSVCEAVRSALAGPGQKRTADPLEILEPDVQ
compound,measurement,setting,value
CCOC(=O)Nc1ccc2c(c1)N(C(=O)CCN1CCOCC1)c1ccccc1S2,max response,[1],12.1% (inactive)
same,"parasite growth, % of DMSO control",[2],47.5%
same,"parasite growth remaining, % of DMSO control (lower = more inhibition)",[3],85.2%
same,"parasite growth, % of control (lower = inhibition)",[4],68.2%
same,"growth, % of control",[5],41.6%
same,Potency,[6],inactive
same,outcome,[7],inactive
CC(C)[C@@H]1CC[C@@H](C)CC1=O,max response,[1],-7.98% (inactive)
same,Potency,[6],inactive
NS(=O)(=O)c1cc(C(=O)O)cc(N2CCCC2)c1Oc1ccccc1,max response,[1],-3.9% (inactive)
same,Potency,[6],inactive
same,outcome,[7],inactive
CCCCN=C(N)N=C(N)N,max response,[1],0.948% (inactive)
same,Potency,[6],inactive
CN=C(N)NCCC[C@H](N)C(=O)O,outcome,[8],inactive
same,outcome,[9],inactive
same,outcome,[10],inactive
same,outcome,[11],inactive
same,outcome,[12],inactive
same,max response,[1],-7.79% (inactive) and 5.96% (inactive) and -18.7% (inactive)
same,Potency,[6],inactive
O=C(O)C1(C(=O)O)CCC1.[NH2-].[NH2-].[Pt+2],max response,[1],-10.4% (inactive)
same,Potency,[6],inactive
O=C1C(CCS(=O)c2ccccc2)C(=O)N(c2ccccc2)N1c1ccccc1 (centres undefined),Potency,[1],0.0089 µM (active)
same,Potency,[6],inactive
Nc1nc(-c2ccccc2)c(Br)c(=O)[nH]1,max response,[1],-0.157% (inactive)
same,Potency,[6],inactive
O=[N+]([O-])c1ccc(/C=N\O)o1,outcome,[7],inactive
CCCCCCCCCCCCCCCCO,outcome,[13],inactive
same,max response,[14],-4.14% (inactive)
same,max response,[1],19.3% (inactive)
same,max response,[15],-3.2% (inactive)
same,Potency,[6],inactive
C[N+]1(CC2COC(c3ccccc3)(C3CCCCC3)O2)CCCCC1 (centres undefined),Potency,[1],11.2 µM (active)
same,outcome,[7],inactive
c1ccc(CC2=NCCN2)cc1,max response,[1],-3.06% (inactive)
CCCCCCCC/C=C\CCCCCCCCN,outcome,[13],inactive
same,max response,[14],3.81% (inactive)
same,max response,[1],-6.53% (inactive)
same,max response,[15],-0.943% (inactive)
same,outcome,[16],inactive
same,outcome,[7],inactive
O=C(Nc1ccc([N+](=O)[O-])cc1)Nc1ccc([N+](=O)[O-])cc1,max response,[1],3.29% (inactive)
CCOc1ccc(NC(C)=O)cc1,outcome,[13],inactive
same,outcome,[17],inactive
same,max response,[14],3.98% (inactive) and -0.784% (inactive)
same,max response,[1],18.5% (inactive)
same,max response,[15],-2.1% (inactive) and -6.16% (inactive)
same,outcome,[16],inactive
same,outcome,[7],inactive
CCOC(=O)c1c(N)sc2c1CCN(Cc1ccccc1)C2,Potency,[1],11.2 µM (active)
N/C(=N\N=C\c1ccc(Cl)cc1)N/N=C/c1ccc(Cl)cc1,max response,[1],0.563% (inactive)
CO[C@]12C[C@@H](COC(=O)c3cncc(Br)c3)CN(C)[C@@H]1Cc1cn(C)c3cccc2c13,max response,[1],10.7% (inactive)
same,outcome,[7],inactive
